PubChem BioAssay (EPA / NIEHS)
Results filed as inconclusive are left out. Activity calls are given as the source filed them. The calls were made as follows, unless noted: active = hit-call score of the fitted dose curve at least 0.9, where 1 is the maximum; inconclusive = response in the unintended direction; inactive = score below 0.9.

Tested on: Sodium/Iodide Symporter (NIS), SLC5A5 (gene 6528)
Assay: CPHEA_Stoker_NIS_Inhibition_RAIU: CPHEA's Radioactive Iodide Uptake (RAIU) Assay for Sodium/Iodide Symporter (NIS) Inhibition, Stoker and Laws Labs (AID 2283841)
Conditions: not given
Outline: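 Iodide uptake read as CPM of intracellular 125I (final 329 pM) after 2 h room-temperature exposure in HEPES-buffered HBSS, pH 7.4. Human NIS-expressing HEK293T cells; six concentrations 0.001–100 uM, 0.5% DMSO, normalised to DMSO wells.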

Row | SMILES | outcome | AC50
1 | C=C1C[C@H]2[C@@H]3C=C(C)C4=CC(=O)CC[C@]4(C)[C@H]3CC[C@]2(C)[C@@]1(OC(C)=O)C(C)=O | inactive | 
2 | Cc1ccc([N+](=O)[O-])cc1N | inactive | 
3 | CCCCCCCCCC[N+](C)(CCCCCCCCCC)CCC[Si](OC)(OC)OC | inactive | 
4 | CCCCC/C=C\C/C=C\CCCCCCCC(=O)O | inactive | 
5 | CO[Si](C)(C)OC | inactive | 
6 | O=C(Nc1ccccc1)c1cc(Cl)ccc1O |  | 0.851 µM (active)
7 | COc1ccc(-c2coc3cc(O)cc(O)c3c2=O)cc1 |  | 9.92 µM (active)
8 | CCCCCCCCCCCCCCCCCCOS(=O)(=O)O | inactive | 
9 | O=C(OCCc1ccccc1)c1ccccc1 | inactive | 
10 | O=C(Oc1ccccc1)c1ccccc1O | inactive | 
11 | O=C(OCc1ccccc1)c1ccc(O)cc1 | inactive | 
12 | CCCCCCCOC(=O)c1ccc(O)cc1 | inactive | 
13 | O=C(O)c1cc(O)c2ccccc2c1O | inactive | 
14 | COc1ccc(C(=O)c2ccccc2)c(O)c1 | inactive | 
15 | CN(C)c1ccc2nc3ccc(=[N+](C)C)cc-3sc2c1 | inactive | 
16 | C/C=C/C=C/CCCCCCCO | inactive | 
17 | CC(C)c1ccc(O)c(C(C)C)c1 | inactive | 
18 | C[N+](C)(C)CCCNS(=O)(=O)C(F)(F)C(F)(F)C(F)(F)C(F)(F)C(F)(F)C(F)(F)C(F)(F)C(F)(F)F |  | 7.09 µM (active)
19 | C=CCOC(=O)c1ccc(C(=O)OCC=C)c(C(=O)OCC=C)c1 |  | 10.2 µM (active)
20 | Oc1ccc(-c2ccccc2)c(Cl)c1 | inactive | 
21 | c1ccc(Nc2cccc3ccccc23)cc1 |  | 21.5 µM (active)

Tested on: not listed separately
Assay: CPHEA_Stoker_NIS_Cytotoxicity: Cytotoxicity Assessment for CPHEA's Radioactive Iodide Uptake (RAIU) Assay for Sodium/Iodide Symporter (NIS) Inhibition, Stoker and Laws Labs (AID 2283897);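 as to AC50: active means loss of ATP signal versus DMSO meaning cytotoxicity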
Conditions: not given
Outline: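 CellTiter-Glo ATP luminescence gauged viability in HEK293T cells expressing human NIS after 2 h chemical exposure. Concentrations ran 0.001–100 uM in 0.5% DMSO; DMSO served as baseline for the loss-of-signal fit.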

Row | SMILES | outcome | AC50
22 | C=C1C[C@H]2[C@@H]3C=C(C)C4=CC(=O)CC[C@]4(C)[C@H]3CC[C@]2(C)[C@@]1(OC(C)=O)C(C)=O | inactive | 
23 | Cc1ccc([N+](=O)[O-])cc1N | inactive | 
24 | CCCCCCCCCC[N+](C)(CCCCCCCCCC)CCC[Si](OC)(OC)OC | inactive | 
25 | CCCCC/C=C\C/C=C\CCCCCCCC(=O)O |  | 80.1 µM (active)
26 | CO[Si](C)(C)OC | inactive | 
27 | O=C(Nc1ccccc1)c1cc(Cl)ccc1O | inactive | 
28 | COc1ccc(-c2coc3cc(O)cc(O)c3c2=O)cc1 | inactive | 
29 | CCCCCCCCCCCCCCCCCCOS(=O)(=O)O | inactive | 
30 | O=C(OCCc1ccccc1)c1ccccc1 | inactive | 
31 | O=C(Oc1ccccc1)c1ccccc1O | inactive | 
32 | O=C(OCc1ccccc1)c1ccc(O)cc1 | inactive | 
33 | CCCCCCCOC(=O)c1ccc(O)cc1 | inactive | 
34 | O=C(O)c1cc(O)c2ccccc2c1O | inactive | 
35 | COc1ccc(C(=O)c2ccccc2)c(O)c1 | inactive | 
36 | CN(C)c1ccc2nc3ccc(=[N+](C)C)cc-3sc2c1 |  | 50 µM (active)
37 | C/C=C/C=C/CCCCCCCO | inactive | 
38 | CC(C)c1ccc(O)c(C(C)C)c1 | inactive | 
39 | C=CCOC(=O)c1ccc(C(=O)OCC=C)c(C(=O)OCC=C)c1 | inactive | 
40 | Oc1ccc(-c2ccccc2)c(Cl)c1 | inactive | 
41 | c1ccc(Nc2cccc3ccccc23)cc1 | inactive | 

Read-out: not listed separately
Assay: CEETOX_H295R_11DCORT_noMTC: CeeTox H295R High-throughput Steroidogenesis Assay for 11-Deoxycortisol (11DCORT), maximum tolerated concentration (MTC) filtered results only (AID 2283911; active = hit-call score of the fitted dose curve at least 0.9, where 1 is the maximum; inactive = score below 0.9)
Conditions: actives raise or lower the signal
Outline: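 Forskolin-primed (10 uM, 48 h) H295R adrenal cells are dosed for 48 h at 0.1% DMSO; medium 11-deoxycortisol is quantified by LC-MS/MS against a 7-point standard curve, with activity fitted in both directions versus DMSO.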

Row | SMILES | AC50 | outcome
42 | COc1ccc(C(=O)/C(Br)=C\C(=O)O)cc1 | 65.2 µM (active) | 
43 | N#Cc1ccc(C2CCCc3cncn32)cc1 (stereo not given) |  | inactive
44 | CCCC=C(C=O)CC |  | inactive
45 | CCCCC1C(=O)N(c2ccccc2)N(c2ccccc2)C1=O |  | inactive
46 | CC(C)c1ccc(O)c(C(C)C)c1 |  | inactive
47 | N#Cc1ccc(C(c2ccc(C#N)cc2)n2cncn2)cc1 |  | inactive

Read-out: not listed separately
Assay: CEETOX_H295R_OHPREG_noMTC: CeeTox H295R High-throughput Steroidogenesis Assay for OH-Pregnenolone (OHPREG), maximum tolerated concentration (MTC) filtered results only (AID 2283912; active = hit-call score of the fitted dose curve at least 0.9, where 1 is the maximum; inactive = score below 0.9)
Conditions: actives raise or lower the signal
Outline: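 H295R; 10 uM forskolin 48 h pre-stim; test cpd in DMSO (0.1% final) 48 h; media MTBE-extracted, HPLC-MS/MS for OH-pregnenolone; bidirectional fit vs DMSO; no MTC (MTT) filtering.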

Row | SMILES | AC50 | outcome
48 | COc1ccc(C(=O)/C(Br)=C\C(=O)O)cc1 | 14.2 µM (active) | 
49 | N#Cc1ccc(C2CCCc3cncn32)cc1 (stereo not given) |  | inactive
50 | CCCC=C(C=O)CC |  | inactive
51 | CCCCC1C(=O)N(c2ccccc2)N(c2ccccc2)C1=O |  | inactive
52 | CC(C)c1ccc(O)c(C(C)C)c1 |  | inactive
53 | N#Cc1ccc(C(c2ccc(C#N)cc2)n2cncn2)cc1 |  | inactive

Read-out: not listed separately
Assay: CEETOX_H295R_OHPROG_noMTC: CeeTox H295R High-throughput Steroidogenesis Assay for OH-Progesterone (OHPROG), maximum tolerated concentration (MTC) filtered results only (AID 2283914; active = hit-call score of the fitted dose curve at least 0.9, where 1 is the maximum; inactive = score below 0.9)
Conditions: actives raise or lower the signal
Outline: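 Medium hormone measured by reverse-phase C18 HPLC with positive electrospray MS/MS after MTBE liquid-liquid extraction. Cells had 48 h forskolin (10 uM) prestimulation, then 48 h chemical dosing. Gain or loss of signal fitted relative to DMSO baseline.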

Row | SMILES | AC50 | outcome
54 | COc1ccc(C(=O)/C(Br)=C\C(=O)O)cc1 | 58.3 µM (active) | 
55 | N#Cc1ccc(C2CCCc3cncn32)cc1 (stereo not given) | 2.31 µM (active) | 
56 | CCCC=C(C=O)CC |  | inactive
57 | CC(C)c1ccc(O)c(C(C)C)c1 |  | inactive
58 | N#Cc1ccc(C(c2ccc(C#N)cc2)n2cncn2)cc1 |  | inactive

Read-out: not listed separately
Assay: CEETOX_H295R_CORTISOL_noMTC: CeeTox H295R High-throughput Steroidogenesis Assay for Cortisol, maximum tolerated concentration (MTC) filtered results only (AID 2283916; active = hit-call score of the fitted dose curve at least 0.9, where 1 is the maximum; inactive = score below 0.9)
Conditions: actives raise or lower the signal
Outline: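 H295R human adrenal cells prestimulated 48 h with 10 uM forskolin, then exposed 48 h to chemical in 0.1% DMSO; cortisol in medium quantified by HPLC-MS/MS; bidirectional fit vs DMSO baseline, concentrations not MTT-filtered for MTC.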

Row | SMILES | AC50 | outcome
59 | COc1ccc(C(=O)/C(Br)=C\C(=O)O)cc1 | 50 µM (active) | 
60 | N#Cc1ccc(C2CCCc3cncn32)cc1 (stereo not given) | 2.52 µM (active) | 
61 | CCCC=C(C=O)CC |  | inactive
62 | CCCCC1C(=O)N(c2ccccc2)N(c2ccccc2)C1=O |  | inactive
63 | CC(C)c1ccc(O)c(C(C)C)c1 |  | inactive
64 | N#Cc1ccc(C(c2ccc(C#N)cc2)n2cncn2)cc1 | 4.92 µM (active) | 

Read-out: not listed separately
Assay: CEETOX_H295R_CORTIC_noMTC: CeeTox H295R High-throughput Steroidogenesis Assay for Corticosterone (CORTIC), maximum tolerated concentration (MTC) filtered results only (AID 2283917; active = hit-call score of the fitted dose curve at least 0.9, where 1 is the maximum; inactive = score below 0.9)
Conditions: actives raise or lower the signal
Outline: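 Corticosterone secreted into the medium was measured by reverse-phase C18 HPLC with tandem MS after MTBE extraction. Cells (H295R) had 48 h forskolin (10 uM) stimulation before 48 h chemical exposure; gain or loss of signal was fitted relative to DMSO.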

Row | SMILES | AC50 | outcome
65 | COc1ccc(C(=O)/C(Br)=C\C(=O)O)cc1 | 57.8 µM (active) | 
66 | N#Cc1ccc(C2CCCc3cncn32)cc1 (stereo not given) | 1.44 µM (active) | 
67 | CCCC=C(C=O)CC |  | inactive
68 | CCCCC1C(=O)N(c2ccccc2)N(c2ccccc2)C1=O |  | inactive
69 | CC(C)c1ccc(O)c(C(C)C)c1 | 31.2 µM (active) | 
70 | N#Cc1ccc(C(c2ccc(C#N)cc2)n2cncn2)cc1 |  | inactive
